Hits are enriched below; roughly 7.5% of the tested compounds scored in any of these assays.
Rab9 prom act – qHTS Assay for Rab9 Promoter Activators. Huh7 Rab9 promoter-luciferase reporter, luminescence, 24 h. Potency, µM (top dose mostly 9.22 µM), for the others: top-dose activation, negative = inhibition, actives largely listed as activators. 320,000 tested, 2.8% active; further: % of control where 0% means no effect; nearly all actives have a fitted effect of over 60% in size
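Cells were plated at 1500 per well in reduced-serum medium with 10% FBS and left 2 h. Compound in DMSO was then added for 24 h at 37 °C. Reporter signal was read by luminescence after 10 min with luciferase detection reagent.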
NPC1 prom act – qHTS Assay for NPC1 Promoter Activators. Huh7 NPC1 promoter luciferase reporter, 24 h. Potency, µM (top dose mostly 9.22 µM), without a hit: top-dose activation, usual class: activators. 320,000 tested, 2.4% active. AID 485313, 2010; further: % of control where 0% means no effect; nearly all actives have a fitted effect of over 60% in size
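Stable NPC1-promoter luciferase Huh7 line; cpd (DMSO) 24 h, 37 °C, 5% CO2; Amplite luciferase reagent 10 min RT; luminescence readout. qHTS format.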
ELG1 genotox – qHTS screen for small molecules that induce genotoxicity in human embryonic kidney (HEK293T) cells expressing luciferase-tagged ELG1 | HEK293T ELG1-luciferase reporter, luminescence, 16 h | Potency, µM (series often up to 46 µM), without a hit: top-dose activity change, positive = activation, usual class: activators | 330,000 tested, 1.3% active; further: % of control where 0% means no effect; nearly all actives have a fitted effect of over 60% in size
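16 hr compound incubation (37 °C, 5% CO2) of HEK293T cells carrying luciferase-tagged ELG1; luciferase then measured by ONE-Glo luminescence after 30 min at RT.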
FLuc counter – qHTS profiling assay for firefly luciferase inhibitor/activator using purifed enzyme and Km concentrations of substrates (counterscreen for miR-21 project); purified FLuc, Km substrates, luminescence inhibition; Potency, µM (titrated, usually from 57.5 µM), for the others: top-dose activity change, negative = inhibition, most hits filed as inhibitors; 360,000 tested, 6.9% active; Luciferin 4-monooxygenase (Photinus pyralis), P08659;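 further: plate controls were vehicle for no effect and reference inhibitor for full effect; nearly all actives have a fitted effect of over 55% in size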
Target sequence (P08659 whole entry, looked up): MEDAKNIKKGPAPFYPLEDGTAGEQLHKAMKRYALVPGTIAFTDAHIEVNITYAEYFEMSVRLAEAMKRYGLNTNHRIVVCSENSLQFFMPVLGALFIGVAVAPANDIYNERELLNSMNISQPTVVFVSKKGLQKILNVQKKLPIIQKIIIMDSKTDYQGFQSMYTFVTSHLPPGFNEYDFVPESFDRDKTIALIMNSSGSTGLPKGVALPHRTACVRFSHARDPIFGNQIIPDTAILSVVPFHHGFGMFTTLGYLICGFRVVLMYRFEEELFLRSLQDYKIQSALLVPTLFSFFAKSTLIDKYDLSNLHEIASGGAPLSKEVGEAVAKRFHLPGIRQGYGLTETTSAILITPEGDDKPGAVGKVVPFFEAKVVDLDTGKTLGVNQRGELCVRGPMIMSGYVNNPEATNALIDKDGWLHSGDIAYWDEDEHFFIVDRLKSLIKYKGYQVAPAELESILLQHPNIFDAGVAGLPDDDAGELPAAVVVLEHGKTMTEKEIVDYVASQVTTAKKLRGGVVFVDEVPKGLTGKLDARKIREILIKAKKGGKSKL
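Purified P. pyralis luciferase (10nM final) with 10uM D-luciferin and 10uM ATP (Km levels) in 50mM Tris acetate pH 7.5, 10mM Mg acetate, 0.01% Tween-20, 0.05% BSA; qHTS 6-point titration, ~60 µM downward; luminescence read.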
KinaseGlo FLuc – Counterscreen for Luciferase (Kinase-Glo TM) Inhibition. Luciferin 4-monooxygenase (Photuris pensylvanica), Q27757. Kinase-Glo luciferase, ATP luminescence, 8 min. Potency, µM (top dose mostly 38.3 µM), without a hit: top-dose activity change, negative = inhibition, actives largely listed as inhibitors. 200,000 tested, 0.28% active. AID 1379, 2008; further: on the % scale 0 is the no-effect control and ±100 the full control effect; nearly all actives have a fitted effect of over 60% in size
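Light output from Kinase-Glo luciferase with luciferin and 10 uM ATP in 50 mM imidazole pH 7.2, KCl, MgCl2, Tween 20, BSA; compound pin-delivered, 8-min ambient incubation, then luminescence read.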
SMN2 splice up – qHTS Assay for Enhancers of SMN2 Splice Variant Expression. HEK293 SMN2-luciferase splicing reporter, luminescence, 30-36 h. Potency, µM (top dose mostly 46.1 µM), for inactives: top-dose activity change, positive = activation, usual class: activators. 210,000 tested, 2.8% active. AID 1458, 2008; further: % of control where 0% means no effect; nearly all actives have a fitted effect of over 55% in size
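HEK293 cells carry an SMN2 […]–luciferase reporter in which exon 7 inclusion puts luciferase in frame. Cells were plated 10-12 h before compound addition, then incubated 30-36 h at 37C. ONE-Glo luminescence was read; sodium butyrate at 4.5 mM final served as control.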
Active calls of the source: *; ? = inconclusive; nt = not tested or not shown; [ ] = another dose, or the depositor's remark. The call rests on the fitted dose curve; in most records, active means well fitted curve in the direction sought with a large enough effect; inconclusive means small, poorly fitted or top-dose-only effect, or another doubt; inactive means no such curve, though single readings can be large; an effect the other way counts as inactive or inconclusive. Potency means the concentration at half of the fitted maximal effect.

SMILES	Rab9 prom act	NPC1 prom act	ELG1 genotox	FLuc counter	KinaseGlo FLuc	SMN2 splice up
Cn1nnnc1SCCCNCc1cc(Cl)ccc1OCc1ccccc1F	nt	nt	nt	4.6%	nt	nt
Cc1cc(O)c(NC(=O)c2ccco2)cc1C	27.1%	25.6%	?	30.1µM*	-19.1%	11.2µM*
Fc1cccc(Cl)c1-c1nnc2ccc3ccccc3n12	-8.2%	-8.4%	5.0%	19µM*	-3.2%	-51.4%
CC(=O)Nc1ccc(Nc2nc3c(S(=O)(=O)c4cccc(Cl)c4)nnn3c3ccsc23)cc1	nt	nt	nt	-6.2%	nt	nt
CC(=O)c1ccc(N2CCN(C(=O)CCCc3nc4ccccc4s3)CC2)cc1	-11.8%	-0.5%	-1.1%	-8.8%	-2.4%	-53.4%
Cc1ccc(OCC(=O)Nc2ccc3c(c2)C(=O)N(CCC(=O)O)C3=O)cc1	-3.1%	2.6%	-1.0%	?	nt	nt
Cc1cccc(Nc2nc(-c3ccccc3)c(C(=O)Nc3cccnc3)s2)c1	20.2%	8.0%	-6.2%	16.9µM*	4.7%	-91.7%
O=C(NCc1ccc(F)cc1)c1cnn2ccccc12	2µM*	3.16µM*	?	12µM*	-3.8%	12.6µM*
C(=N\Nc1nc2ccccc2[nH]1)/c1ccncc1	?	?	?	?	-4.8%	-9.2%
COc1cc(/C=N/Nc2ccccc2[N+](=O)[O-])ccc1OC(=O)c1ccccc1F	3.16µM*	3.98µM*	2.59µM*	9.53µM*	?	6.31µM*
CCOC(=O)c1c(C)[nH]c(C(=O)COC(=O)CSC)c1C	-6.4%	-2.6%	2.6%	10.7µM*	1.2%	7.9%
O=C(N/N=C/c1ccc(F)cc1)c1cc[n+]([O-])cc1	0.1%	-2.4%	4.3%	-0.4%	nt	nt
O=S(=O)(c1ccccc1)N1CN(c2ccc(F)cc2F)c2nc3ccccc3nc21	nt	nt	-0.1%	nt	nt	nt
Cc1ccn2cc(-c3cccc(NS(C)(=O)=O)c3)nc2c1	2.51µM*	3.16µM*	?	6.75µM*	-16.7%	nt
CCOc1ccc(NC(=O)NCCn2nnc3cc(S(=O)(=O)N(C)C)ccc32)cc1	nt	nt	nt	-1.1%	nt	nt
C(=C\c1nnc(-c2cccs2)o1)/c1ccccc1	2.51µM*	2.51µM*	?	5.36µM*	-6.0%	?
Cn1c2ccccc2c2cc(/C=N/NC(=O)c3cc(O)cc(O)c3)ccc21	?	1.6%	5.6%	23.9µM*	nt	nt
COc1ccc(-c2noc(CCC(=O)N3CCN(c4ccccc4Br)CC3)n2)cc1	nt	nt	-0.9%	nt	nt	nt
Cc1nc(SCc2cc(=O)c3cccc(F)c3[nH]2)n[nH]1	nt	nt	nt	2.2%	nt	nt
Cc1ccccc1-n1nc(CO)c(C(=O)NCc2cccnc2)n1	nt	nt	nt	-2.8%	nt	-9.9%
CCOC(=O)c1ccc(NC(=O)c2nn(C)cc2Br)cc1	?	?	20.6µM*	6.75µM*	-1.6%	24.4%
Cc1c(N=C/C=C/c2ccccc2)c(=O)n(-c2ccccc2)n1C	9.6%	-2.9%	2.8%	19µM*	-2.3%	-1.6%
O=C(Nc1nc(-c2cccs2)cs1)c1cccc(S(=O)(=O)N2CCCCCC2)c1	?	-8.3%	8.8%	15.1µM*	-0.8%	-67.8%
Cc1cc(OCC(=O)NC(C)c2ccccc2)ccc1[N+](=O)[O-] (centres undefined)	-12.5%	-6.5%	-10.1%	1.7%	3.9%	-27.1%
O=S(=O)(Nc1ccc2oc3c(c2c1)CCCC3)c1cc(Cl)ccc1Cl	nt	nt	nt	?	nt	-2.3%
SMILES	Rab9 prom act	NPC1 prom act	ELG1 genotox	FLuc counter	KinaseGlo FLuc	SMN2 splice up
CCCCC(=O)OCC(=O)c1[nH]c(C)c(C(=O)OCC)c1C	-1.5%	0.1%	12.4%	1.9µM*	-5.1%	27.4%
COc1cc(C(=O)Nc2ccc(Cl)c(C(F)(F)F)c2)cc(OC)c1OC	8.9%	0.2%	1.6%	21.3µM*	-1.9%	-8.0%[1.84 µM]
COc1cc(/C=N/Nc2ccccc2[N+](=O)[O-])cc(OC)c1O	1.0%	2.1%	?	?	-20.2%	7.7%
Cc1nnc2sc(-c3ccc(N(C)C)cc3)nn2c1=O	?	3.16µM*	16.4µM*	7.57µM*	nt	nt
Cc1ccc(-c2nsc(SCC(=O)NCC3CCCO3)n2)cc1 (centres undefined)	29.2%	20.5%	-2.7%	16.9µM*	0.0%	-51.0%
Cc1nn(CC(=O)NCc2ccccc2)c(C)c1[N+](=O)[O-]	-0.5%	-2.0%	0.0%	1.8%	-4.6%	-11.8%
CCOC(=O)c1ccc2nc(NC(=O)c3ccco3)sc2c1	0.708µM*	0.891µM*	?	2.69µM*	-15.8%	2.24µM*
Cc1ccccc1-c1nc(SCC(=O)NCC2CCCO2)c2c(=O)n(C)c(=O)n(C)c2n1 (centres undefined)	nt	nt	nt	2.7%	nt	nt
COc1ccccc1CNC(=O)COC(=O)c1ccc(-n2cnnn2)cc1	3.6%	-3.4%	6.1%	-1.1%	nt	nt
Cc1ccc(OCC(=O)Nc2ccc(-c3nc4ccc(C)cc4o3)cc2)cc1	nt	nt	nt	-2.0%	nt	0.631µM*
Cc1cc(/C=C(\C#N)C(=O)NCc2ccco2)c(C)n1C1CCCC1	?	?	?	6.01µM*	-3.5%	-0.6%
Cc1nn(-c2nnc(NC3CCCCC3)nn2)c(C)c1Br	2.24µM*	2.24µM*	18.4µM*	4.26µM*	-23.6%	12.6µM*
C/C(=N\OC(=O)c1ccc(C)cc1)c1sc(C)nc1C	-2.2%	-3.9%	0.0%	2.69µM*	-9.5%	-10.4%
Cc1cccc(COc2ccc(-c3cc(C(F)(F)F)n4nc(C)cc4n3)cc2)c1	nt	nt	nt	-7.7%	nt	3.9%
O=C(Nc1ccc(Cl)cc1)Nc1ccccn1	2.24µM*	2.82µM*	?	5.36µM*	nt	nt
CC(=O)Nc1ccc2[nH]c3ccccc3c2c1	20.9%	3.4%	0.8%	19µM*	nt	nt
COc1ccc2nc(SCC(=O)O)nc(C)c2c1	9.1%	10.0%	15.4%	-22.3%	-1.0%	35.5%
O=C(Nc1ccc2nc(-c3ccco3)[nH]c2c1)c1cccs1	3.16µM*	?	5.4%	2.69µM*	?	11.2µM*
O=C(Nc1ccc(F)c(F)c1)NC1CCCCC1	?	?	9.0%	15.1µM*	0.1%	4.47µM*
Cc1cc(NC(=O)Cc2ccccc2)no1	-5.0%	-3.3%	1.8%	1.6%	0.1%	-22.4%
Cc1ccc2nc(-c3cccc(NC(=O)c4ccco4)c3)[nH]c2c1	?	?	0.1%	1.35µM*	?	12.6µM*
CC1CCC(NC(=O)CN2C(=O)NC(C)(C)C2=O)CC1 (centres undefined)	-8.3%	0.7%	0.116µM*	-1.1%	nt	nt
Cc1ccc(-n2ncc3c(NC4CCCCCC4)ncnc32)cc1	nt	nt	nt	0.953µM*	nt	nt
